An excerpt weighted towards active compounds, which were near 2.4% of everything screened.
Pol iota inh: blocks human DNA polymerase iota activity | Q9UNA4 | Pol iota fluorescent replication assay, 10 min | Potency, µM (titrated, usually from 115 µM), for inactives: at the top dose activity, negative = inhibition, usual class: inhibitors | 1% of 390,000 active
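Pol iota at 10 nM preincubated 15 min with compounds at room temperature; reaction started with fluorescent substrate, 50 nM final. Fluorescence read kinetically at 0 and 10 min; buffer-only wells as negative control.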
Pol kappa inh-1: blocks human DNA polymerase kappa activity | purified Pol kappa, fluorescent DNA synthesis assay, 10 min | 0.53% of 400,000 active | AID 588579 | Potency, µM (titrated, usually from 107 µM), for the others: at the highest dose activity, negative = inhibition, usual class: inhibitors; also: % is scaled to controls: 0 for no effect and ±100 for the full control effect
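Inhibition of 10 nM Pol kappa is measured by a fluorescent read-out at 0 and 10 min following addition of 50 nM substrate (final), with a 15-min room-temperature compound preincubation.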
TDP1 inh: blocks human tyrosyl-DNA phosphodiesterase 1 | Q9NUW8 | recombinant TDP1, AlphaScreen DNA substrate cleavage | Potency, µM (titrated, usually from 130 µM), without a hit: top-dose activity change, negative = inhibition, most hits filed as inhibitors | 0.28% of 350,000 active | AID 485290; also: % is scaled to controls: 0 for no effect and ±100 for the full control effect; nearly all actives have a fitted effect of over 40% in size
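Recombinant E. coli-expressed Tdp1 (1 nM) preincubated with compound 15 min at RT, then 5'-biotin/3'-phosphotyrosine-FITC DNA substrate (15 nM) added for 5 min. AlphaScreen beads (10 ug/ml) added, 10 min RT; tyrosine-FITC cleavage read as signal loss.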
Pol eta inh-1: DNA polymerase eta (human) inhibition. Q9Y253. recombinant Pol eta, fluorescent DNA replication assay. Potency, µM (doses to about 114 µM), for inactives: at the highest dose activity change, negative = inhibition, hits mostly inhibitors. 1.2% of 390,000 active; also: % is scaled to controls: 0 for no effect and ±100 for the full control effect
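Pol eta (10 nM) was preincubated with compounds for 15 min at room temperature, after which fluorescent replication substrate (50 nM final) was added to start the reaction. Fluorescence was read kinetically at 0 and 10 min.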
FEN1 inh-1: blocks human flap endonuclease 1. 0.35% of 390,000 active. Recombinant FEN1 flap cleavage, fluorescence, 15 min. Potency, µM (series often up to 114 µM), for inactives: top-dose activity change, negative = inhibition, actives largely listed as inhibitors; also: % is scaled to controls: 0 for no effect and ±100 for the full control effect; nearly all actives have a fitted effect of over 65% in size
Target sequence (P39748 whole entry, looked up): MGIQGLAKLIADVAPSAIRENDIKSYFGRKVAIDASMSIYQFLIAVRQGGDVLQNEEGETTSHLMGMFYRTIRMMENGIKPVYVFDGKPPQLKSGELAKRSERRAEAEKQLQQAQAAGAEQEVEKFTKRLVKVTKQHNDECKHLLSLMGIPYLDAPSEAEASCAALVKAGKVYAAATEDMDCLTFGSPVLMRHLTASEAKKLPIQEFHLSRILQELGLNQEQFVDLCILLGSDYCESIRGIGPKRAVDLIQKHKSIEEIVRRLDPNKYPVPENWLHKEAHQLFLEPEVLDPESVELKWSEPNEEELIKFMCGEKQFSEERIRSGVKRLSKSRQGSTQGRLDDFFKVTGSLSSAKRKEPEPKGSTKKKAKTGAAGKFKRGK
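Read-out was taken twice, immediately and after 15 min, following addition of 50 nM substrate to 10 nM FEN1 that had sat with test compound for 15 min at room temperature. Curves came from a four-parameter Hill model.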
POLB inh: inhibitors of human DNA polymerase beta; Potency, µM (highest dose often 114 µM), without a hit: at the highest dose activity change, negative = inhibition, most hits filed as inhibitors; 1.3% of 340,000 active; Pol beta primer extension/strand displacement, fluorescence kinetic; P06746; AID 485314; also: % is scaled to controls: 0 for no effect and ±100 for the full control effect
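Preincubation: enzyme (10 nM) with compound, 15 min, RT. Reaction: substrate added to 50 nM final. Reads: 0 and 10 min. Analysis: normalized, Hill fit.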
TbPGK inh: validation of Trypanosoma brucei phosphoglycerate kinase inhibitors | TbPGK coupled GAPDH assay, Kinase-Glo luminescence | Potency, µM (top dose mostly 57.5 µM), inactives show at the highest dose activity change, negative = inhibition, usual class: inhibitors | 79% of 500 active | shares compounds with Pol kappa inh-1; also: % is scaled to controls: 0 for no effect and ±100 for the full control effect; nearly all actives have a fitted effect of over 65% in size
Pol iota confirm: Confirm cherry-picked inhibitors of human polymerase iota; 77% of 1,500 active; shares compounds with Pol kappa inh-1; AID 720496; Potency, µM, actives largely listed as inhibitors; Pol iota primer extension, TAMRA/BHQ fluorescence
Pol kappa inh-2: Pol kappa (human) inhibition, cherry-pick confirmation; 76% of 920 active; purified Pol-kappa, fluorescent strand-displacement substrate; Potency, µM, hits mostly inhibitors; shares compounds with Pol eta inh-1; AID 720501
Pol eta inh-2: Pol eta (human) inhibition, cherry-pick confirmation; shares compounds with Pol eta inh-1; Pol eta primer extension, TAMRA/BHQ fluorescence, 10 min; Potency, µM, most hits filed as inhibitors; 64% of 2,600 active
FEN1 inh-2: FEN1 inhibition, cherry-pick retest. FEN1 flap cleavage, TAMRA/BHQ2 fluorogenic DNA substrate. AID 720498. 79% of 880 active. shares compounds with FEN1 inh-1. Potency, µM, hits mostly inhibitors; also: nearly all actives have a fitted effect of over 60% in size
* = called active by the depositor; [ ] = dose if it differs, or a comment. Calls follow the shape of the dose curve; as a rule, active = well fitted curve in the direction sought with a large enough effect; inconclusive = small, poorly fitted or top-dose-only effect, or another doubt; inactive = no such curve, though single readings can be large; an effect the other way counts as inactive or inconclusive. Potency is read from the fitted curve at half-maximal effect.

For C/C(=C\CNc1ncnc2c1ncn2[C@@H]1O[C@H](CO)[C@@H](O)[C@H]1O)CO the results were Pol kappa inh-1 -5.7%[60.1 µM] and TDP1 inh 13.3%.
For Cc1ccc(NC(=O)CN2C(=O)N/C(=C/c3ccccc3OCc3cccc(C(=O)O)c3)C2=O)cc1 the results were Pol iota inh 20µM*, Pol kappa inh-1 inconclusive, TDP1 inh 6.0%[0.0935 µM], Pol eta inh-1 25.1µM*, FEN1 inh-1 70.8µM*, POLB inh 35.5µM*, TbPGK inh 16.3µM*, Pol iota confirm 42.3*, Pol eta inh-2 inconclusive and FEN1 inh-2 75.7*.
CCCC(=O)OC(=O)CCC was read as TDP1 inh 11.6%.
COc1ccc(NS(=O)(=O)c2ccc3c(c2)[C@H]2C=CC[C@H]2[C@@H](c2ccc(C(=O)O)cc2)N3)cc1 was read as Pol iota inh inconclusive, Pol kappa inh-1 10µM*, Pol eta inh-1 2.82µM*, FEN1 inh-1 20µM*, POLB inh 20µM*, TbPGK inh 18.3µM*, Pol iota confirm 23.8*, Pol kappa inh-2 2.38*, Pol eta inh-2 9.53* and FEN1 inh-2 37.9*.
`O=C(NN=C1CCCC1)c1ccccc1O` gave Pol iota inh 84.6%, Pol kappa inh-1 -1.3%, TDP1 inh -5.3%, Pol eta inh-1 -20.5%, FEN1 inh-1 5.1% and POLB inh -0.1%.
`O=C(CCN1C(=O)/C(=C\c2cccs2)SC1=S)Nc1ccc(C(=O)O)cc1` gave Pol iota inh inconclusive, Pol kappa inh-1 inconclusive, TDP1 inh 2.6%, Pol eta inh-1 56.2µM*, FEN1 inh-1 inconclusive, POLB inh 87.7%, Pol eta inh-2 inconclusive and FEN1 inh-2 67.5*.
`Cn1c2ccsc2c2cnn(Cc3ccccc3F)c(=O)c21` gave TDP1 inh -3.4%.
`CC(=O)c1cccc(NC(=O)c2cccc(N3C(=O)c4ccccc4C3=O)c2)c1` gave Pol iota inh -10.1%, Pol kappa inh-1 4.0%, Pol eta inh-1 inconclusive, FEN1 inh-1 inconclusive, POLB inh inconclusive and FEN1 inh-2 inconclusive.

Screening data deposited in PubChem by National Center for Advancing Translational Sciences (NCATS).
